An excerpt weighted towards active compounds, which were near 9% of everything screened.
IMPase cell inh = IMPase inhibition in cells. P97697. CHO-M1 cells, IP1 accumulation, HTRF TR-FRET ratio. inhibition (IP1 accumulation), % at 46.1 µM. 120,000 tested, under 10 active. AID 901; active = well fitted curve in the direction sought with a large enough effect in the signal ratio, not every such curve was filed as active; inconclusive = small, poorly fitted or top-dose-only effect, or a change in a side signal; inactive = no such curve, though single readings can be large or run the other way; the % refers to the signal ratio;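 also: cells stimulated with carbachol in lithium chloride buffer; higher means more IMPase inhibition seen as more IP1 and lower FRET ratio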
Target sequence (P97697 whole entry, looked up): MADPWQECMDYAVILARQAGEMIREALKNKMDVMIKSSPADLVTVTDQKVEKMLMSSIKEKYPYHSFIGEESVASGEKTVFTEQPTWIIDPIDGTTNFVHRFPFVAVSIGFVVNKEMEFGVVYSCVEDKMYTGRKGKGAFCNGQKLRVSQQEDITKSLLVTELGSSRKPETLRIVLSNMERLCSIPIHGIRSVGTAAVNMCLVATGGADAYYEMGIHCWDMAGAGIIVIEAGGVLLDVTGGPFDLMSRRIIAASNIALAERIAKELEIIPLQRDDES
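Seeded CHO-M1 cells were dosed with compound at up to 46 uM, stimulated with carbachol for 30 min, then lysed in IP-One detection reagents. Higher IP1 lowers the TR-FRET signal.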
ALDH1A1 inh = ALDH1A1 (human) enzyme inhibition; P00352; Purified ALDH1A1, NADH fluorescence, propionaldehyde substrate; Potency, µM (titrated, usually from 75.3 µM), hits mostly inhibitors; actives 7.3% (n = 220,000); AID 1030
HPGD block = inhibitors of human 15-hydroxyprostaglandin dehydrogenase (HPGD); P15428; purified HPGD, NADH fluorescence kinetic, PGE2 substrate; Potency, µM, most hits filed as inhibitors; actives 4.3% (n = 150,000); AID 894
Target sequence (P15428 whole entry, looked up): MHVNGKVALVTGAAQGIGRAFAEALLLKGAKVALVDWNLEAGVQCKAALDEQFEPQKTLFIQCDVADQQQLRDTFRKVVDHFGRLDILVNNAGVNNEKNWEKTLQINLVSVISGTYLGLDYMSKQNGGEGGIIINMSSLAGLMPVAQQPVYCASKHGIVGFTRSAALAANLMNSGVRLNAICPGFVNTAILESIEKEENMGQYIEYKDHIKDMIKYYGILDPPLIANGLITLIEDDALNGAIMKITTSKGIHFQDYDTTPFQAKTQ
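NADH formation kinetics: reaction with 30 uM PGE2 and 1 mM NAD+ (final), 20 nM enzyme, Tris-HCl pH 8 with Tween 20, after 15 min compound preincubation at room temperature. Fluorescence change, last versus first of five reads.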
Of the large screens only hits and unclear results are named; the others gave an inactive call. Unless noted, calls follow the shape of the dose curve; as a rule, active = well fitted inhibition curve with a large enough effect (not every such curve was filed as active); inconclusive = small, poorly fitted or top-dose-only effect, or another doubt; inactive = no such curve, though single readings can be large or run the other way.

Oc1ccc(Cl)cc1CNc1ccc(Br)cn1	HPGD block 14.1µM
CC(NC(=O)CSc1nc2sc3c(c2c(=O)n1-c1ccccc1)CCCC3)c1ccccc1 (centres undefined)	ALDH1A1 inh inconclusive
CC(=O)OCC(=O)Nc1c(C)cc(C)cc1C	none (no result: IMPase cell inh, HPGD block)
O=C(CSc1nnc(-c2cccs2)n1-c1ccccc1)N1CCCC1	ALDH1A1 inh inconclusive, HPGD block 25µM
O=C(O)c1ccc(/C=N/NC(=O)c2cc(-c3ccc4c5c(cccc35)CC4)n[nH]2)cc1	none (no result: IMPase cell inh, HPGD block)
COCCNc1nc(-c2ccccc2CN(C)C)nc2ccccc12	none (no result: IMPase cell inh)
Clc1ncc(Cn2cccn2)s1	none (no result: IMPase cell inh, HPGD block)
CCOC(=O)CSc1nnc(-c2ccco2)n1-c1ccccc1	ALDH1A1 inh 1.6µM, HPGD block 32µM
O=C1C=C(Nc2nc(C(=O)O)cc(=O)[nH]2)c2ccccc2C1=O	none (no result: IMPase cell inh)
CC(=O)NCc1ccc(C(=O)CSc2nnc(-c3ccncc3)n2Cc2ccccc2)o1	ALDH1A1 inh inconclusive
COc1cccc(Nc2ncc3nc(CCc4ccccc4)c(=O)n(C[C@H]4CCCO4)c3n2)c1	ALDH1A1 inh 25µM, HPGD block inconclusive (no result: IMPase cell inh)
Cc1ccc(-c2nnn(CC(=O)N(Cc3ccco3)C(C(=O)NC(C)(C)C)c3cccs3)n2)o1 (centres undefined)	ALDH1A1 inh 28µM
CCC(=O)NC(=S)NNC(=O)c1ccc(OC)cc1	ALDH1A1 inh 39.8µM
CCOC(=O)CNc1cccc(C(F)(F)F)c1	none (no result: IMPase cell inh, HPGD block)
O=C1CC(SC2=NCCS2)C(=O)N1c1ccc(Br)cc1 (centres undefined)	ALDH1A1 inh 7.9µM (no result: IMPase cell inh)
COc1ccc(CCNC(=O)CCSc2nc(-c3ccco3)cc(C(F)(F)F)n2)cc1OC	none
Cc1cccc(-n2ccnc2SCC(=O)O)c1C	none (no result: IMPase cell inh, HPGD block)
O=C(OCCCCN1C(=O)c2ccccc2C1=O)c1n[nH]c2ccccc12	HPGD block 32µM
O=C1CC(c2ccccc2)Cc2nc(NCc3ccco3)ncc21 (centres undefined)	none
Cc1cccc(NC(=O)/C(=C/c2cccc([N+](=O)[O-])c2)NC(=O)c2cccs2)c1	none
CCOc1ccc2cc(C(=O)c3ccccc3)c(=O)oc2c1	ALDH1A1 inh inconclusive (no result: IMPase cell inh)
C=CCn1c(SCc2nc3ccccc3nc2C)nnc1-c1ccoc1C	ALDH1A1 inh 1.58µM, HPGD block 25.1µM
Cc1ccc(CNc2ncc(-c3ccc4c(c3)OCO4)n2C)cc1	ALDH1A1 inh 16µM
COc1ccc(NC(=O)c2ccco2)cc1NC(=O)c1cc(OC)c(OC)c(OC)c1	none (no result: ALDH1A1 inh, HPGD block)
Fc1c(F)c(F)c(N/N=C/c2c[nH]c3ccccc23)c(F)c1F	ALDH1A1 inh 32µM
CCOC(=O)NNC(=O)C1CCC(C)CC1 (centres undefined)	none (no result: IMPase cell inh, HPGD block)
COc1cccc(-n2cnc3sc(C)c(C)c3c2=O)c1	none (no result: IMPase cell inh)
COc1cc2cccc(OC)c(=O)c2c(O)c1OC	none (no result: IMPase cell inh)
O=C(Nc1cccc([N+](=O)[O-])c1)Nc1ccc2c(c1)OCCO2	none (no result: IMPase cell inh, HPGD block)
COCCNC(=O)/C(C#N)=C/c1ccccc1Br	none (no result: IMPase cell inh, HPGD block)
CCN(CC)S(=O)(=O)c1ccc(S(=O)(=O)Nc2ccc(C(=O)N3CCCC3)cc2)cc1	ALDH1A1 inh 0.63µM
OB(O)O	none (no result: IMPase cell inh)
Cc1ccccc1-c1n[nH]c(=S)o1	IMPase cell inh inconclusive, ALDH1A1 inh inconclusive
COc1ccc(N2C(=O)C3C4C=CC(CC4)C3C2=O)c([N+](=O)[O-])c1 (centres undefined)	ALDH1A1 inh inconclusive
COc1ccc(C(=O)NNC(=O)CN2CCN(c3nc(-c4ccccc4)cs3)CC2)cc1	none
Cc1noc(C)c1C(=O)N1CCC2(CCCN(c3ccccc3)C2)CC1	none (no result: IMPase cell inh)
O=C(NC(=S)Nc1ccc(Cc2ccncc2)cc1)c1ccccc1	ALDH1A1 inh 18µM, HPGD block inconclusive (no result: IMPase cell inh)
O=C(O)CCc1cc(I)c(O)c(I)c1	none (no result: IMPase cell inh, HPGD block)
CCOc1ccc(N=C2NC(=O)S/C2=C\c2ccc(N(C)C)cc2)cc1	none
COc1cccc(CNc2ncn[nH]2)c1OCc1ccc(F)cc1	ALDH1A1 inh 28.2µM (no result: IMPase cell inh, HPGD block)
O=C(O)/C=C/C(=O)Nc1ccc(S(=O)(=O)N2CCCC2)cc1	ALDH1A1 inh 22µM (no result: IMPase cell inh, HPGD block)
NS(=O)(=O)c1ccc(N=C2C(=O)Nc3ccccc32)cc1	none (no result: IMPase cell inh)
O=C(CSCCO)Nc1ccc(C2CCCCC2)cc1	ALDH1A1 inh 7.1µM, HPGD block 4.5µM
Clc1ccc(-c2nn3c(C4COc5ccccc5O4)nnc3s2)cc1 (centres undefined)	ALDH1A1 inh 7.9µM, HPGD block 13µM
COc1ccc(CCC(C)Nc2ccccc2F)cc1 (centres undefined)	none (no result: IMPase cell inh)
Cc1ccc(C(=O)NNC(=S)NC(=O)COc2ccccc2)cc1	ALDH1A1 inh 17.8µM
Cc1c(Cl)cccc1NC(=O)c1ccc(OCC(=O)NCc2ccccc2)cc1	none
C#CC1(NC(=O)NC(C)C)CCCCC1	none (no result: IMPase cell inh, HPGD block)
O=C(c1cc(=O)c2ccccc2o1)N1CCCc2ccccc21	ALDH1A1 inh inconclusive
CCC(C)NC(=O)COC(=O)c1oc2ccccc2c1CSc1ccc(Cl)cc1 (centres undefined)	none (no result: IMPase cell inh)
O=[N+]([O-])c1ccc(C2CCCC/C2=N/OCc2ccccc2F)c([N+](=O)[O-])c1 (centres undefined)	none
C(=N\n1cnnc1)/c1cccc2ccccc12	none
COc1ccc(/C=C2\NC(=S)N(CC3CCCO3)C2=O)c(OC)c1C (centres undefined)	ALDH1A1 inh 0.45µM
Cc1cc(C(F)F)n2nc(C(=O)Nc3cc(Cl)ccc3C)nc2n1	none (no result: ALDH1A1 inh, HPGD block)
CCCN1C(=O)/C(=N\OCC(=O)NC23CC4CC(CC(C4)C2)C3)c2ccccc21	ALDH1A1 inh 0.28µM, HPGD block 16µM
O=S(=O)(Cc1cc(NCc2ccccc2)nc(-c2ccccn2)n1)c1ccccc1	none (no result: IMPase cell inh, HPGD block)
Cc1ccc(-c2nc(NCC3CCCO3)sc2C)cc1 (centres undefined)	ALDH1A1 inh 28.2µM (no result: IMPase cell inh, HPGD block)
C=CCn1c(SCC(=O)c2cc(C)n(CCOC)c2C)nc2sc(C)c(C)c2c1=O	ALDH1A1 inh 25µM, HPGD block inconclusive
CC1(C)CC[C@]2(C(=O)O)CC[C@@]3(C)C(=CCC4[C@@]5(C)CCC(O)[C@@](C)(CO)C5CC[C@@]43C)C2C1 (some centres undefined)	none (no result: IMPase cell inh)
NNC(=O)[C@H]1C[C@@H]1c1ccccc1	none (no result: IMPase cell inh)
CCC/C=C(\CCC)C(NS(=O)(=O)c1ccc(C(F)(F)F)cc1)c1ccc(-c2ccccc2)cc1 (centres undefined)	ALDH1A1 inh 22.4µM (no result: IMPase cell inh)
O=c1c2ccccc2nnn1CSc1ccc2c(c1)OCCO2	none
O=C(O)c1ccccc1SC1CC(=O)N(C2CCCCC2)C1=O (centres undefined)	ALDH1A1 inh 0.63µM
C=C1CCC2C(CC2(C)C)C(=C)CC/C1=N/O (centres undefined)	none (no result: IMPase cell inh)
FC(F)(F)c1ccc(CN2C[C@@H]3C(c4ccc(C(F)(F)F)cc4)C4(c5ccccc5)CC3(C4)[C@H]2c2ccccc2)cc1 (some centres undefined)	none (no result: IMPase cell inh)
CCC(C)n1c(SCc2ccccc2)nc2ccsc2c1=O (centres undefined)	none (no result: IMPase cell inh)
Cc1cccc(C)c1N1CCN(S(=O)(=O)N(C)C)CC1	none (no result: IMPase cell inh, HPGD block)
COc1ccc(CNS(=O)(=O)c2ccc(OC)cc2)cc1	none
CCc1cc2c(nc1CC)CCN(CC/C(C)=N/O[C@@H](C)c1cn([C@@H]3COC[C@@H]3O)nn1)C2	none (no result: IMPase cell inh, HPGD block)
Cc1nn(-c2ccccc2)c(N)c1N=Nc1ccc(Cl)cc1	none
COc1ccc(NS(=O)(=O)c2ccc(S(=O)(=O)N3CCCC3)cc2)cc1	ALDH1A1 inh 1µM

Source: PubChem (National Center for Advancing Translational Sciences (NCATS))
